# PubChem BioAssay (NCATS)
# Values joined by “and” are separate entries in the source; they are usually repeats but may differ in a detail not shown here. Equal values may be shown once. A number with no mark means an inactive call. Records with an inconclusive call do not appear. Where a call stands in place of a potency, no number is given. Active and inactive are the calls of the source. Unless noted, calls follow the shape of the dose curve; as a rule, active = well fitted curve in either direction with a large enough effect (not every such curve was filed as active); inconclusive = small, poorly fitted or top-dose-only effect, or another doubt; inactive = flat fitted curve, though single readings scatter.
# What was measured:
# [1] = AP1 Signaling Pathway (AID 357); settings: ME-180 AP-1-bla reporter, EGF-induced, beta-lactamase ratio, 5 h;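 also: ME-180 reporter cells stimulated with EGF at its EC50 level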
# Summary of the method: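 Beta-lactamase reporter under AP-1 response element, ME-180 background. Stimulus: EC50 EGF. Compound exposure 5 h, 37 °C. Detection: CCF4, 2.5 h RT, 460/530 nm. Values: AC50 from titration.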
# [2] = target: Cytochrome P450 1A2 (Homo sapiens) (UniProt P05177); assay: p450-cyp1a2 (AID 410; calls by dose curve)
# Cytochrome P450 1A2 (Homo sapiens), sequence (P05177 whole entry, looked up): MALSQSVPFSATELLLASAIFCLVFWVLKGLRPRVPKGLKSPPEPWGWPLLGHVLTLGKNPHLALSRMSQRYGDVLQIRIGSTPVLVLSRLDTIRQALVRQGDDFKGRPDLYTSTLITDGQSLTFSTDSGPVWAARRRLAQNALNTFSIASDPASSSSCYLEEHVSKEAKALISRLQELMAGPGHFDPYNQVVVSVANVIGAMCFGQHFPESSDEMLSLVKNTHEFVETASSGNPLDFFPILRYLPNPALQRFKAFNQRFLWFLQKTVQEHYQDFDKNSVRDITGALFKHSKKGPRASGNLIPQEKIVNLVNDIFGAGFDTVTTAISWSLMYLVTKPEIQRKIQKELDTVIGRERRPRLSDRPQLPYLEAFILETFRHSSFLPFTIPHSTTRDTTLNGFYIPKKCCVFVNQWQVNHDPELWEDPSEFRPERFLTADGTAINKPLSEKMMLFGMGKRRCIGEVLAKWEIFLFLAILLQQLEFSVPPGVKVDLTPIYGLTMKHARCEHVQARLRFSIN
# Summary of the method: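 20nM CYP1A2, 100uM Luciferin-ME (=Km), 100mM KPO4; cpd 10 min RT; +NADPH regen, 60 min RT; stop/detect 20 min; luminescence. Normalized to furafylline 57 uM = full inhibition.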
# [3] = NFAT Signaling Pathway (AID 444); settings: Jurkat NFAT-bla M1, carbachol, beta-lactamase ratio, 5 h; at 7.69 µM (top of the series) unless noted;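 also: carbachol stimulus at about its EC50 of 1 µM final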
# Summary of the method: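 Jurkat cells with NFAT-driven β-lactamase reporter and co-expressed M1 receptor, stimulated with carbachol (final 1 uM, ~EC50), compound titration, 5 h at 37 °C. CCF4 loaded 1 h at RT; 460/530 nm ratio gave %activity and AC50.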
# [4] = Stat Signaling Pathway (AID 446); settings: ME-180 (cervical carcinoma) SIE beta-lactamase reporter, IL-6 stimulated, 5 h;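 also: ME-180 cervical cancer cells given 40 pM IL-6 alongside compound; SIE-controlled beta-lactamase reporter measured as 460/530 nm FRET emission ratio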
# Summary of the method: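 Compound effects on IL-6-induced STAT reporter activity were measured in ME-180 cells. After overnight culture, cells were co-treated with 40 pM IL-6 for 5 hrs before beta-lactamase substrate loading at room temperature.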
# [5] = target: Glucocorticoid receptor (Homo sapiens) (UniProt P04150); assay: GR-GFP Redistribution (AID 450;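 active = compounds whose dose series gives a full or clear partial fitted curve of increased nuclear translocation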; also: potency is read from the fitted curve at half-maximal effect); settings: U2OS GR-GFP nuclear translocation, laser cytometry, 2 h
# Glucocorticoid receptor (Homo sapiens), sequence (P04150 whole entry, looked up, the tested form may be a part): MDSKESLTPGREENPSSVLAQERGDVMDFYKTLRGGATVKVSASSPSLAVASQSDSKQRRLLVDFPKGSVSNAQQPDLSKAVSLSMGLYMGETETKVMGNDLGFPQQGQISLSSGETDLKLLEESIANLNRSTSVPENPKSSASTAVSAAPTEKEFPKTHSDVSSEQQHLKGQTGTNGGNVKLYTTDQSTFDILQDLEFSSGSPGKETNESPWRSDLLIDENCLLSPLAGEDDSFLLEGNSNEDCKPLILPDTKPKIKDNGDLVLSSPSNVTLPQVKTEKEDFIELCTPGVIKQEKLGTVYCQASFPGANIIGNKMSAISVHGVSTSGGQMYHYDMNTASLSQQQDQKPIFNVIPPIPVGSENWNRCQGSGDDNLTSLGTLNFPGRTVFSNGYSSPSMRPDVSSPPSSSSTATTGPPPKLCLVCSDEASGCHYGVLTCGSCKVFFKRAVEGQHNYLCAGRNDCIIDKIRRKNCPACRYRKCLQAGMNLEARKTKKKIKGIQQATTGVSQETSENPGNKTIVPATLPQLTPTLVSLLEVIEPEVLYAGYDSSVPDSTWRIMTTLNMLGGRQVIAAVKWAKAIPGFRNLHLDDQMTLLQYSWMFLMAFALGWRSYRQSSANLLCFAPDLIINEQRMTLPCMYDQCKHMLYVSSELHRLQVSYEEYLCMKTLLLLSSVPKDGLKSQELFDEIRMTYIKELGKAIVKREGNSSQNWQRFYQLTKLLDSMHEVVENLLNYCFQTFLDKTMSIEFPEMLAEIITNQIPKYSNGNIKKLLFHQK
# [6] = target: Glucocorticoid receptor (Homo sapiens) (UniProt P04150); assay: GR-EFC Redistribution (AID 451; calls by dose curve; also: potency is read from the fitted curve at half-maximal effect); settings: CHO-K1 GR-EFC translocation, beta-gal luminescence, 2 h
# Summary of the method: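 CHO-K1 cells expressing nuclear EA and GR-ED fragments of b-gal; compounds titrated up to 46 uM final, 2 h at 37 C. GR nuclear translocation read as complemented b-gal luminescence after 1 h RT detection.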
# [7] = target: Mitogen-activated protein kinase 10 (Mus musculus) (UniProt Q61831); assay: JNK3 AlphaScreen Assay (AID 530);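 also: kinase came from lysate of stimulated human HepG2 cells; signal reports phosphorylation of biotinylated GST-cJun 1-79 at Ser73 with 10 µM ATP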
# Summary of the method: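 HepG2 lysate (IL-1b/TNFa pre-activated) + biotin-GST-cJun 1-79 + anti-pSer73 cJun; cpd titration, 15 min RT; ATP 10 uM start; Tris pH 7.6, MgCl2, DTT, vanadate; beads in EDTA buffer; AlphaScreen.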
# [8] = target: 3',5'-cyclic-AMP phosphodiesterase 4B (Homo sapiens) (UniProt Q07343); assay: qHTS Assay for Inhibitors of PDE-IV (AID 607; active = well fitted activation curve with a large enough effect in the main read-out, with a control signal flat, not every such curve was filed as active)
# 3',5'-cyclic-AMP phosphodiesterase 4B (Homo sapiens), sequence (Q07343 whole entry, looked up): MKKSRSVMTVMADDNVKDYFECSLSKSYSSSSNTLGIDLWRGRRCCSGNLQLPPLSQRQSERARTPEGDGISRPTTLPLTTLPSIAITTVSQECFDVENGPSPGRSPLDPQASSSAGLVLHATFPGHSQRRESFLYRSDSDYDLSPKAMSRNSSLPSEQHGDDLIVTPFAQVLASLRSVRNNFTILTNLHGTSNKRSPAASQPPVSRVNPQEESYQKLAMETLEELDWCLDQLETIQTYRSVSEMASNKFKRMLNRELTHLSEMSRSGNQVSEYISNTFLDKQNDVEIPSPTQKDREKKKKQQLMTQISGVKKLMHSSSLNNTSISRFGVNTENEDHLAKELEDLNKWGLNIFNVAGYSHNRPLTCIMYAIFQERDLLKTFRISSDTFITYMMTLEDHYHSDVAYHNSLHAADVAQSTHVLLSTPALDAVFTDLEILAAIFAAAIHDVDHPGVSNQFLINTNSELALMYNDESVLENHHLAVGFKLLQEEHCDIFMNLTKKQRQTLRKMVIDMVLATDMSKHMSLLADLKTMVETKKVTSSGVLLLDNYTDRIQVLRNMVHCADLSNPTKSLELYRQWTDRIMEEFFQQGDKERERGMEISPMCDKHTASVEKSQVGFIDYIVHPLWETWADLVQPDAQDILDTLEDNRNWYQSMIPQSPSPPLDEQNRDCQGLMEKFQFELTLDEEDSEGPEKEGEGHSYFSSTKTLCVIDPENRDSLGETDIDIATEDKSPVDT
# Summary of the method: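 ACTOne HEK293 cells carry a modified cAMP-gated CNG channel and express endogenous PDE4; plated 1000 cells/well, compounds up to 22.9 uM final. Membrane-potential dye fluorescence (ex 535/em 590) was read; parental cells received 10 uM forskolin + 100 uM RO 20-1724.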
# [9] = target: Guanine nucleotide-binding protein G(i) subunit alpha-1 (Homo sapiens) (UniProt P63096); assay: qHTS Assay for Inhibitors of RGS12 GoLoco Motif Activity (Green Fluorophore) (AID 879; active = well fitted curve in the direction sought with a large enough effect; an effect the other way counts as inactive or inconclusive;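 also: negative values mean loss of peptide binding seen as reduced polarization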)
# Guanine nucleotide-binding protein G(i) subunit alpha-1 (Homo sapiens), sequence (P63096 whole entry, looked up): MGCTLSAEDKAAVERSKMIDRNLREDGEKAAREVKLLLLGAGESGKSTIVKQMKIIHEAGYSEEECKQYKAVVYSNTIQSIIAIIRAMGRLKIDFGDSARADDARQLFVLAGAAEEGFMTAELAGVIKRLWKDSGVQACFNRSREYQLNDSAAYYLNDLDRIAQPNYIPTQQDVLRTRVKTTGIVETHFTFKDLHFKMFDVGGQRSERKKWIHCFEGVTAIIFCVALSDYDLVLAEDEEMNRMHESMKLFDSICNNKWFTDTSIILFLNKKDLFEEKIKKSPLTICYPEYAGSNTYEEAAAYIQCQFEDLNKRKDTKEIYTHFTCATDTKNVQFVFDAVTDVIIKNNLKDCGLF
# Summary of the method: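 A drop in FITC polarization marked displacement of the FITC-tagged RGS12 GoLoco peptide (10 nM) from Gαi1 (50 nM). Compounds were incubated 10 min at room temperature in Tris pH 7.5 buffer containing 150 mM NaCl, 0.1 mM GDP and 0.05% NP40; unlabeled peptide titration served as control.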
# [10] = target: Cytochrome P450 3A4 (Homo sapiens) (UniProt P08684); assay: qHTS Assay for Activators of Cytochrome P450 3A4 (AID 885; active = well fitted curve in the direction sought with a large enough effect; an effect the other way counts as inactive or inconclusive; also: nearly all actives have a fitted effect of over 65% in size)
# Cytochrome P450 3A4 (Homo sapiens), sequence (P08684 whole entry, looked up): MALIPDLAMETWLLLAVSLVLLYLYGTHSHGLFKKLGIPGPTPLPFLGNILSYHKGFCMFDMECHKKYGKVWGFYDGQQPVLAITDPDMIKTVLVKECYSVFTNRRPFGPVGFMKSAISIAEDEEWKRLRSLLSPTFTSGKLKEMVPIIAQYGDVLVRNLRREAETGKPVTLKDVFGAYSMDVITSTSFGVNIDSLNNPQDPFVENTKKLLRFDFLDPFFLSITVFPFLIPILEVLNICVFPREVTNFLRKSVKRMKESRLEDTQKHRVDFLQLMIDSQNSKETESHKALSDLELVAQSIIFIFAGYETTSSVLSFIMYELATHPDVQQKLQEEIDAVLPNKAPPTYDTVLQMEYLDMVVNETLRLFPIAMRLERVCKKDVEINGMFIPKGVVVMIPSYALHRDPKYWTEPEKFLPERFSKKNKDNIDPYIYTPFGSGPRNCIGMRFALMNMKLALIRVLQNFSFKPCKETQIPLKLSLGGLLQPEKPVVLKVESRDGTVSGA
# Summary of the method: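 CYP3A4 activity: Luciferin-PPXE O-dealkylation, 25uM substrate, 200mM KPO4, RT throughout. Read-out is luciferase luminescence; higher values reflect activation.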
# [11] = target: Cytochrome P450 2D6 (Homo sapiens) (UniProt P10635); assay: qHTS Assay for Inhibitors and Substrates of Cytochrome P450 2D6 (AID 891; active = well fitted curve in the direction sought with a large enough effect; an effect the other way counts as inactive or inconclusive; also: potency is read from the fitted curve at half-maximal effect; nearly all actives have a fitted effect of over 60% in size)
# Summary of the method: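 Luminescent read-out of luciferin formed by 5 nM human CYP2D6 demethylating 30 uM Luciferin-ME EGE (Km level) over 60 min at room temperature after NADPH regeneration addition. Data normalized to full inhibition by 1.43 uM quinidine.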
# [12] = target: Pyruvate kinase (Leishmania mexicana) (UniProt Q27686); assay: qHTS Validation Assay for Inhibitors of Leishmania Mexicana Pyruvate Kinase (AID 945; active = well fitted curve in the direction sought with a large enough effect; an effect the other way counts as inactive or inconclusive)
# Pyruvate kinase (Leishmania mexicana), sequence (Q27686 2-499 E452W): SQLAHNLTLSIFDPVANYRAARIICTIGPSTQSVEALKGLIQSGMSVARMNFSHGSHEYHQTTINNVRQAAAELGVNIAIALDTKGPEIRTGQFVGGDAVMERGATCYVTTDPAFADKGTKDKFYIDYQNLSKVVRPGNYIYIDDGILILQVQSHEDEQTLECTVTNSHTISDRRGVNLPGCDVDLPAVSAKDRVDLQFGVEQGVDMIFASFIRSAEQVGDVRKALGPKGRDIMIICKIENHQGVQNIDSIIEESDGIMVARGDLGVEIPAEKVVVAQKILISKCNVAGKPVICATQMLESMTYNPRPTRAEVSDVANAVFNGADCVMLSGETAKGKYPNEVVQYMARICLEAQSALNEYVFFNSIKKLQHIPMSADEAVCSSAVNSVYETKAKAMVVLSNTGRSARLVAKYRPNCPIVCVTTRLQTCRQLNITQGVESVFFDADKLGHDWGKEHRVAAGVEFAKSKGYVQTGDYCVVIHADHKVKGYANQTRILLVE
# Summary of the method: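 Luminescent ATP detection (PKLight) after a 1 h room-temperature reaction of 0.2 nM LmPYK E451W mutant with 0.5 mM PEP and 0.1 mM ADP at pH 7.2. Activity is normalized to DMSO-only control wells.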
# [13] = target: Pyruvate kinase PKM (Homo sapiens) (UniProt P14618); assay: qHTS Assay for Activators of Human Muscle Pyruvate Kinase (AID 954; active = well fitted curve in the direction sought with a large enough effect, not every such curve was filed as active)
# Pyruvate kinase PKM (Homo sapiens), sequence (P14618 whole entry, looked up): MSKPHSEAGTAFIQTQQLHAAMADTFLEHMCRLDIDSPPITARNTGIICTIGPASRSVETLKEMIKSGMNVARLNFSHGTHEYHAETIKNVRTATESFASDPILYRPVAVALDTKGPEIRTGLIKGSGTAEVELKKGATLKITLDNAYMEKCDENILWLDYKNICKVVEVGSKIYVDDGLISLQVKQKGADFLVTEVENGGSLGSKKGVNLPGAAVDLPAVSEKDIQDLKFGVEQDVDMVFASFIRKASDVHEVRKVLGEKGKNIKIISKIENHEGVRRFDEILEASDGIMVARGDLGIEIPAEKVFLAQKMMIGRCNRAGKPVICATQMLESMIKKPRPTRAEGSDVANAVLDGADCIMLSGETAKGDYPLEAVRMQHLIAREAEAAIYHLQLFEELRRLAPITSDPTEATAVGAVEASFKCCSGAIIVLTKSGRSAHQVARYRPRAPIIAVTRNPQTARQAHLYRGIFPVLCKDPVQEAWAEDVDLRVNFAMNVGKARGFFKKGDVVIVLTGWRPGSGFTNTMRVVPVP
# Summary of the method: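 A coupled luminescent readout tracked ATP made from ADP by purified PKM2. Final conditions included 0.1 nM enzyme, PEP and ADP at 0.5 and 0.1 mM, pH 7.2 imidazole buffer with BSA, and a one-hour room-temperature reaction.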
# [14] = target: Alpha-galactosidase A (Homo sapiens) (UniProt P06280); assay: Counterscreen for Glucocerebrosidase Inhibitors: qHTS Assay for Human alpha-Galactosidase at pH 4.5 (AID 992; active = well fitted curve in the direction sought with a large enough effect; an effect the other way counts as inactive or inconclusive)
# Alpha-galactosidase A (Homo sapiens), sequence (P06280 whole entry, looked up): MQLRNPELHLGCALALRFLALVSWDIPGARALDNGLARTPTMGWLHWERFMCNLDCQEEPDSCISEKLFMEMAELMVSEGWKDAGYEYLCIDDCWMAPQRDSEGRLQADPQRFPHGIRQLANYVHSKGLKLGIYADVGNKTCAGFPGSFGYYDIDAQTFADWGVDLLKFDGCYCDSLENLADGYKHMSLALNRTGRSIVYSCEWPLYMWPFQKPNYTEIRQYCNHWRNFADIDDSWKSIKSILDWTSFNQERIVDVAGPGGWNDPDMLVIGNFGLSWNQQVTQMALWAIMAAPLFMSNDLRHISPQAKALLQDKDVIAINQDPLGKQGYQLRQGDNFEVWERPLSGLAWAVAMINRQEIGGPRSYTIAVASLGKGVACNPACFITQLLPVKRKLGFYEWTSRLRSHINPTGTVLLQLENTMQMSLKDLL
# Summary of the method: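 Citrate buffer pH 4.5, Tween-20 0.005%. Enzyme 2 nM, substrate 80 uM, 20 min RT. Stop pH 10. Fluorescence Ex 365/Em 440. AC50 by Hill fit.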
# [15] = target: alpha-glucosidase (Oryza sativa, rice) (UniProt Q653V4); assay: Counterscreen for Glucocerebrosidase Inhibitors: qHTS Assay for Rice alpha-Glucosidase at pH 5.0 (AID 997; active = well fitted curve in the direction sought with a large enough effect; an effect the other way counts as inactive or inconclusive)
# Summary of the method: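 Endpoint fluorogenic assay at pH 5.0: compounds (0.7 nM to 77 uM) titrated against 4 nM rice enzyme and 400 uM 4-MU-alpha-glucoside for 20 min at room temperature; NaOH/glycine stop, read ex 365/em 440 nm, Hill-fitted AC50.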
# [16] = qHTS Assay for Identification of Small Molecule Agonists for Thrombopoietin (TPO) Signaling Pathway (AID 917; active = well fitted curve in the direction sought with a large enough effect; an effect the other way counts as inactive or inconclusive)
# Summary of the method: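 Human TPO receptor–transfected Ba/F3 cells (murine, IL-3-dependent) in IL-3-deficient medium; compounds plus TPO at EC50, 26 pM final; 24 hrs, 37 C; GpIIb-luciferase luminescence after 10 min RT detection.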
# [17] = target: Muscarinic acetylcholine receptor M1 (Rattus norvegicus) (UniProt P08482); assay: qHTS Assay for Antagonists of Acetylcholine Muscarinic M1 Receptor: Measurement of IP-One Response (AID 944; active = well fitted curve in the direction sought with a large enough effect; an effect the other way counts as inactive or inconclusive; also: nearly all actives have a fitted effect of over 75% in size)
# Muscarinic acetylcholine receptor M1 (Rattus norvegicus), sequence (P08482 whole entry, looked up): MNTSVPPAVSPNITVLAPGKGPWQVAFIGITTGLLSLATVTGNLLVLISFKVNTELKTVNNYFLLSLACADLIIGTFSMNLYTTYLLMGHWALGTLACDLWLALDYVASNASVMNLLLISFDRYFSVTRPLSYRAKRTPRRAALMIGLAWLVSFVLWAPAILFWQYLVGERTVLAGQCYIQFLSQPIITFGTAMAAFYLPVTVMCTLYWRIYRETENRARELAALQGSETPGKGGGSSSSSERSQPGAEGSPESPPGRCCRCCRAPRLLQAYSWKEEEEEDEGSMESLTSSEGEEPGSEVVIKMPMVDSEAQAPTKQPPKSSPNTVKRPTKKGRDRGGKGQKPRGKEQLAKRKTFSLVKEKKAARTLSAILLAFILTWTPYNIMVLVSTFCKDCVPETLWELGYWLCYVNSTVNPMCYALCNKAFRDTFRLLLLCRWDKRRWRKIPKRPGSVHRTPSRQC
# Summary of the method: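 Read-out: HTRF competition between d2-IP1 and Eu-cryptate anti-IP1 antibody, emission 620 and 665 nm. Stimulus was carbachol, EC80 (200 nM), for 30 min in M1-CHO cells (rat receptor), after 10 min compound pre-treatment.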
# [18] = at 7.69 µM (top of the series) unless noted
smiles,measurement,setting,value
COc1cc2nc(N(C)CCCNC(=O)[C@@H]3CCCO3)nc(N)c2cc1OC,"activity change, negative = inhibition",[1]; [18],7.7% [at 17.2 µM]
same,Potency,[2],inactive
same,"activity change, negative = inhibition",[3],-29.6% [at 17.2 µM]
same,"activity, negative = inhibition",[4]; [18],2.71% [at 17.2 µM]
same,Potency,[5],> 20.6 µM
same,Potency,[6],> 20.6 µM
same,Potency,[7],inactive
same,Potency,[8],inactive
Oc1ccc([C@@H]2CNCCc3c2cc(O)c(O)c3Cl)cc1,"activity change, negative = inhibition",[1]; [18],-5.37% [at 38 µM]
same,Potency,[2],inactive
same,"activity change, negative = inhibition",[3],1.42% [at 38 µM]
same,"activity, negative = inhibition",[4]; [18],18.7% [at 38 µM]
same,Potency,[5],> 46 µM
same,Potency,[6],> 46 µM
same,Potency,[7],inactive
same,Potency,[8],inactive
same,outcome,[9],inactive
same,Potency,[10],inactive
same,Potency,[11],3.16 µM (active)
same,outcome,[12],inactive
same,outcome,[13],inactive
same,outcome,[14],inactive
same,Potency,[15],inactive
Cc1ccc(S(=O)(=O)N[C@H](CO)C(=O)O)cc1,"activity change, negative = inhibition",[1]; [18],1.84%
same,Potency,[2],inactive
same,"activity change, negative = inhibition",[3],-20.5%
same,"activity, negative = inhibition",[4]; [18],0.571%
same,Potency,[5],> 46 µM
same,Potency,[6],> 9.22 µM
same,Potency,[7],inactive
same,Potency,[8],inactive
CN1[C@@H]2CC[C@H]1CC(OC(=O)[C@@H](CO)c1ccccc1)C2 (some centres not stated),"activity change, negative = inhibition",[1]; at 17.2 µM (top of the series),-0.827% and 1.39%
same,"activity change, negative = inhibition",[1]; at 38 µM (top of the series),10.7% and -6.14%
same,"activity change, negative = inhibition",[3],-38.1% [at 17.2 µM] (active)
same,"activity, negative = inhibition",[4]; at 17.2 µM (top of the series),10.3% and 3.29%
same,"activity, negative = inhibition",[4]; at 38 µM (top of the series),27.8% and 8.42%
same,Potency,[7],inactive
same,outcome,[9],inactive
same,outcome,[16],inactive
same,outcome,[12],inactive
same,outcome,[13],inactive
same,outcome,[14],inactive
same,Potency,[15],inactive
NC(=S)NCCC[C@@H](N)C(=O)O,"activity change, negative = inhibition",[1]; [18],4.46% [at 38 µM]
same,Potency,[2],inactive
same,"activity change, negative = inhibition",[3],4.17% [at 38 µM]
same,"activity, negative = inhibition",[4]; [18],-8.44% [at 38 µM]
same,Potency,[5],> 46 µM
same,Potency,[6],> 46 µM
same,Potency,[7],inactive
same,Potency,[8],inactive
same,outcome,[9],inactive
same,Potency,[10],inactive
same,outcome,[16],inactive
same,Potency,[17],inactive
same,outcome,[12],inactive
same,outcome,[13],inactive
same,outcome,[14],inactive
same,Potency,[15],inactive
CC1(C)O[C@H]2[C@@H](O1)[C@@H](On1nnc3ccc(Cl)cc31)O[C@@H]2[C@@H]1COC(C)(C)O1,"activity change, negative = inhibition",[1]; [18],-0.0878%
same,"activity change, negative = inhibition",[2],-10.9% [at 2.29 µM]
same,"activity change, negative = inhibition",[3],3.42%
same,"activity, negative = inhibition",[4]; [18],2.63%
same,Potency,[5],> 46 µM
same,Potency,[6],> 9.22 µM
same,Potency,[7],inactive
same,Potency,[8],inactive
C[C@@H]1O[C@@H](n2cc(F)c(=O)[nH]c2=O)[C@H](O)[C@@H]1O,"activity change, negative = inhibition",[1]; [18],-3.92% [at 38 µM]
same,Potency,[2],inactive
same,"activity change, negative = inhibition",[3],3.74% [at 38 µM]
same,"activity, negative = inhibition",[4]; [18],21.9% [at 38 µM]
same,Potency,[5],> 46 µM
same,Potency,[6],> 46 µM
same,Potency,[7],inactive
same,Potency,[8],inactive
same,outcome,[9],inactive
same,outcome,[16],inactive
same,Potency,[17],inactive
same,outcome,[12],inactive
same,outcome,[13],inactive
same,outcome,[14],inactive
same,Potency,[15],inactive
